Screening data as filed in PubChem BioAssay.
G9a inh = blocks human histone lysine methyltransferase G9a. G9a H3K9 monomethylation, AlphaScreen, 2 h. Potency, µM (series often up to 102 µM), actives largely listed as inhibitors. actives 8.8% (n = 350,000). AID 504332; further: nearly all actives have a fitted effect of over 75% in size
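Methyltransferase reactions run at room temperature for 2 h (20 nM enzyme, 500 nM biotin-H3K9 peptide, 20 uM SAM) after a 15 min compound preincubation; product detected by AlphaScreen beads and anti-H3K9me1 antibody.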
BAZ2B inh = inhibitors of human BAZ2B bromodomain; AID 504333; AlphaScreen BAZ2B-H3K14Ac peptide displacement; actives 4.4% (n = 360,000); Q9UIF8; Potency, µM (series often up to 114 µM), usual class: inhibitors; further: nearly all actives have a fitted effect of over 60% in size
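BAZ2B 50 nM plus b-H3(5-23)K14Ac 50 nM, PBS pH 7.4/0.01% Tween-20, 30 min RT; compound added (max 110 uM), 30 min RT; streptavidin donor/Ni-chelate acceptor beads 10 ug/mL final, 20 min dark; AlphaScreen read.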
CtBP-E1A inh = inhibitors of CtBP/E1A interaction; activity change, % (test concentration not listed); AID 651724; AlphaScreen GST-E1A/His-CtBP binding, 1536-well; hits give low values; actives 0.49% (n = 340,000); in the data active means activity change below about -65%; inconclusive means mostly about -30% to -63%
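AlphaScreen with 125 nM GST-E1A and 125 nM His-CtBP (5X stocks) in Tris pH 8.0, 300 mM NaCl, BSA, Tween 20, TCEP. Compounds preincubated 2 h at 37 deg C, then glutathione donor/nickel acceptor beads added for 1 h at 37 deg C in dark.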
HP1b chromo inh = HP1-beta chromodomain-methylated histone interaction inhibition; Potency, µM (highest dose often 114 µM), actives largely listed as inhibitors; actives 0.56% (n = 390,000); AlphaScreen HP1-beta / biotin-H3K9me3 peptide binding; P83916; further: nearly all actives have a fitted effect of over 70% in size
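Compound inhibition of the preformed complex between 50 nM HP1-beta and 50 nM biotinylated H3K9me3 peptide was read by AlphaScreen. Buffer was PBS pH 7.4 with 0.01% Tween-20. Incubations ran 30 min at room temperature, with 10 ug/mL donor/acceptor beads.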
JMJD2A Tudor inh = inhibitors of human JMJD2A Tudor domain. O75164. AlphaScreen JMJD2A-Tudor / H3K4me3 peptide binding. Potency, µM (series often up to 114 µM), most hits filed as inhibitors. actives 4.4% (n = 390,000). AID 504339; further: nearly all actives have a fitted effect of over 50% in size
Six1-Eya2 blk = blocks human Six1 binding to Eya2 | Q15475+O00167 | AlphaScreen GST-Six1/His-Eya2 binding, biochemical; hits give low values | activity change, % (no concentration beside the values) | AID 651725 | actives 0.56% (n = 360,000); in the data active means activity change below about -65%; inconclusive means mostly about -30% to -63%
Target sequence (O00167 whole entry, looked up): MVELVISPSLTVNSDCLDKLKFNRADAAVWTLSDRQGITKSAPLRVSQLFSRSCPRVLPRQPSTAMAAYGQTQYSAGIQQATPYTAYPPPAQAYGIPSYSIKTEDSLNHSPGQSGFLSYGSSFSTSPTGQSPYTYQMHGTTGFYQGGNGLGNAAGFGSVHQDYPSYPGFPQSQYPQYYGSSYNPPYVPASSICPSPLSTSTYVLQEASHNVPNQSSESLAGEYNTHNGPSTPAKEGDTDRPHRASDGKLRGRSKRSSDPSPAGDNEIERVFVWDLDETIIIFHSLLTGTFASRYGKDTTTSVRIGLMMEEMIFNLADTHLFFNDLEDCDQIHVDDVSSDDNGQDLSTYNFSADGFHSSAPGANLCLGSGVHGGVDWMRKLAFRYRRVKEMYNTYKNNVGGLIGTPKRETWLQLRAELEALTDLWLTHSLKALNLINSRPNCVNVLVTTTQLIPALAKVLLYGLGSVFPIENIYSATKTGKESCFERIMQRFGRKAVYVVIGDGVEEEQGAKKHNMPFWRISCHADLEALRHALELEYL
Target sequence (Q15475 whole entry, looked up): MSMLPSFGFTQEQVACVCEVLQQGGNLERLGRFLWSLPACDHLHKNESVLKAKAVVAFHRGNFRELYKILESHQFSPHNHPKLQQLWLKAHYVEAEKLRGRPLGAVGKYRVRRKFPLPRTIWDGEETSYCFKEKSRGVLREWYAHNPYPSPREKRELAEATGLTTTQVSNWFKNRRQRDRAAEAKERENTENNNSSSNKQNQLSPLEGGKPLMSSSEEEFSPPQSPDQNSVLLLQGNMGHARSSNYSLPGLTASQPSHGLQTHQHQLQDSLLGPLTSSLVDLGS
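Compounds are tested against tagged Six1 and Eya2 proteins bridged by glutathione donor and nickel acceptor beads; after a one-hour incubation at 37 °C without light, AlphaScreen emission is recorded.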
A number is an active result; . = inactive; ? = inconclusive; / = not tested or not shown; [ ] = another dose, or the depositor's remark. Sampled rows, rich in hits. Any-hit rate of the full collection: about 10%. Unless noted, the call rests on the fitted dose curve; in most records, active means well fitted inhibition curve with a large enough effect; inconclusive means small, poorly fitted or top-dose-only effect; inactive means no such curve, though single readings can be large or run the other way.

SMILES | G9a inh | BAZ2B inh | CtBP-E1A inh | HP1b chromo inh | JMJD2A Tudor inh | Six1-Eya2 blk
Cc1nnc(N2C(=O)C(=O)/C(=C(\O)c3ccc4c(c3)CC(C)O4)C2c2ccccc2)s1 (configuration not stated) | . | . | . | . | . | .
CC(C)C(=O)Nc1cccc(NC(=S)NC(=O)c2ccc(Cl)cc2)c1 | . | . | . | . | . | .
COc1ccc(N2CCN(C(=O)CCc3ccccc3OC)CC2)cc1 | 79.4µM | ? | / | . | ? | .
Cc1cccc(NC(=O)CCN2C(=O)c3ccccc3S2(=O)=O)c1C | / | . | . | . | . | .
O=c1[nH]c(=O)c2nc3c4ccccc4c4ccccc4c3nc2[nH]1 | 40µM | 56µM | / | . | .[11.4 µM] | ?
CC(C)c1ccc2c(c1)C1(NN=C(c3ccccc3)S1)C(=O)N2 (configuration not stated) | 18µM | 10µM | . | ? | 71µM | ?
Cc1ccc(NS(=O)(=O)c2cc3c(cc2C)NC(=O)CO3)cc1C | / | / | / | / | . | /
Cc1ccc2c(c1)c1c3n2CCN(C(=O)CN2CCN(C)CC2)C3CCC1 (configuration not stated) | 45µM | ? | . | . | ? | .
CC(C)Nc1nc(NC(C)C)nc(N(C)C(N)=O)n1 | ? | ? | . | . | . | .
CNC(=O)CN1C(=O)CSc2ncccc21 | . | . | . | . | . | .
Cc1cc(-c2ccccc2)c2c(n1)sc1c(O)cc(=O)[nH]c12 | / | . | . | . | . | .
COc1cc(/C=C2/CCC/C(=C\c3cc(O)c(OC)c(Cl)c3)C2=O)cc(Cl)c1O | 35µM | ? | . | . | ? | .
COc1ccccc1N1CCN(/N=C/c2ccccc2C(=O)O)CC1 | / | . | . | . | . | .
Cc1[nH]c2ccc(-c3nnc(SCC(=O)NCc4ccco4)n3Cc3ccccc3)cc2c1C | 40µM | 56µM | . | . | 56µM | .
COc1ccccc1Nc1nn2c(=O)c3ccc(C(=O)NC4CCC(C)CC4)cc3nc2s1 (configuration not stated) | . | . | / | . | . | /
O=C(COc1ccc(Cl)cc1)NCC(c1cccs1)S(=O)(=O)c1ccc(F)cc1 (configuration not stated) | . | . | / | . | . | /
Cc1cc(C)c(S(=O)(=O)n2cnc(C)c2)c(C)c1 | . | . | / | . | . | /
Cc1oc2ccc(O)c(CN(C)Cc3ccccc3)c2c1C(=O)Nc1cccc(C(F)(F)F)c1 | . | . | / | . | . | /
NNc1ccc(Cc2ccc(Cl)cc2Cl)nn1 | . | 2.82µM | . | . | 28.2µM | .
O=C(Nc1cc(S(=O)(=O)N2CCOCC2)ccc1Oc1ccc(F)cc1)C1=COCCO1 | 50µM | . | . | . | . | .
CCn1nnnc1NC(=O)c1cc(OC)c(OC)c(OC)c1 | . | . | . | . | 79µM | .
CCc1ccccc1-n1c(C)nc2cc(C(=O)NCCc3ccc(Cl)cc3)ccc21 | . | . | / | . | . | /
O=C(Cn1c(-c2cccs2)cc2cc(Cl)ccc21)N1CCN(c2ccccc2)CC1 | . | . | / | . | . | /
COc1ccccc1CN1CCN(Cc2ccco2)CC1 | 44.7µM | 25.1µM | . | ? | 3.98µM | .
CC1CCN(S(=O)(=O)c2ccc3c(ccc(=O)n3CC(=O)Nc3cccc(F)c3)c2)CC1 | . | . | / | . | . | /
SMILES | G9a inh | BAZ2B inh | CtBP-E1A inh | HP1b chromo inh | JMJD2A Tudor inh | Six1-Eya2 blk
O=C1/C(=C\c2ccc(O)cc2)SC(=S)N1Cc1ccccc1 | / | 50µM | . | ? | ? | .
CC(C)(C)c1ccc(-c2nnc3sc(-c4ccncc4)nn23)cc1 | 2.51µM | . | . | . | . | .
Cc1ccc(NCc2n[nH]c(=S)n2Cc2ccccc2)cc1Cl | 18µM | ? | . | . | ? | .
COC(=O)C1=C(C)N(c2cc(C)cc(C)c2)/C(=C/c2ccco2)C1=O | ? | 50µM | . | . | 79µM | .
CCC(C)NC(=O)C1=CCN(S(=O)(=O)c2ccc(C)cc2)CC1 (configuration not stated) | 50.1µM | . | . | . | . | .
O=C(O)COc1ccccc1/C=N/NC(=O)CSc1nc2ccccc2c(=O)n1-c1ccc(Cl)cc1 | ? | 56µM | . | . | ? | .
COc1ccc(-c2noc(CSc3nnc(-c4ccncc4)n3-c3cccc(C)c3)n2)cc1OC | . | . | / | . | . | /
C=CCn1c(CCC(O)COCCC)n[nH]c1=S (configuration not stated) | . | . | . | . | 22.4µM | .
C#CCOc1c(Br)cc(/C=C2/C(=O)ON=C2C)cc1OC | 39.8µM | . | . | . | . | .
CC(=O)Nc1ccc(S(=O)(=O)N2CCN3CCCC3C2)cc1 (configuration not stated) | 79µM | . | / | . | . | .
CCOC(=O)c1cnc(NCc2ccc(Cl)cc2)c2ccccc12 | . | . | / | . | . | /
Cc1cccc(NC(=O)CCS(=O)(=O)c2cc3c(cc2Cl)NC(=O)CO3)c1 | . | . | . | . | 16µM | .
CC1=C(C)/C(=N\OS(=O)(=O)c2ccccc2)C=CC1=O | 16µM | 40µM | . | ? | 56µM | .
CCN(CC)c1ccc(NC(=O)c2ccc(NC(=O)C3CCCO3)cc2)c(C)c1 (configuration not stated) | 8.91µM | . | . | . | . | .
COc1ccc(C2Nc3ccccc3C(=O)N2Cc2cccc(Cl)c2)cc1COc1ccc(NC(C)=O)cc1 (configuration not stated) | / | / | / | / | . | /
CN1/C(=C\C(=O)CSc2cccc[n+]2[O-])C(C)(C)c2ccccc21 | 10µM | . | . | . | . | .
Cc1cc(=O)[nH]c(N/N=C/C=C/c2ccccc2)n1 | . | . | . | . | . | .
CCN(CC)c1ccc(NC(=O)CCc2c(C)nc3ncnn3c2C)c(C)c1 | 18µM | . | / | . | . | /
CC1CCCCC1NC(=O)c1ccncc1 (configuration not stated) | . | . | . | . | . | .
CC1CCN(S(=O)(=O)c2ccc3c(c2)N(CC(=O)N2CCN(c4ccc(Cl)cc4)CC2)C(=O)CO3)CC1 | . | . | / | . | . | /
Cc1nc(SCC(=O)Nc2ccc(N3CCOCC3)cc2)nc(C)c1C | 40µM | . | . | . | . | .
O=C(NCC1CCCO1)c1nc2c(nnn2Cc2ccc(F)cc2)c(=O)[nH]1 (configuration not stated) | 50µM | . | . | . | ? | .
COc1ccc(C(=O)CSc2nnc(CNC(=O)c3ccc(OC)cc3)n2C)cc1 | ? | . | . | . | 50µM | .
COc1ccc(-c2cnc(C)o2)cc1S(=O)(=O)Nc1ccc(C)c(N(C)C)c1 | ? | 50µM | / | . | ? | /
Cc1ccsc1CN(C(=O)c1ccc(Br)cc1)C1CCS(=O)(=O)C1 (configuration not stated) | . | . | / | . | . | /
